Source: the supplement of paper PMC8728848
About 410 targets per protein were measured; listed, in parts, are those with the strongest signals and a random draw of the rest.

Columns and labels:
Assay in all cases: glycan array binding signal (z-score within array); higher = stronger binding
Conditions in all cases: glycan notation: IUPAC condensed, linker removed
[1] = molecular target: Fuc(a1-2)Gal(b1-3)GalNAc(b1-3)Gal(a1-4)Gal(b1-4)Glc
Procedure, shortened: (§1)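 Arrays were curated from the Consortium for Functional Glycomics database, 3228 in total, and kept only where the protein sequence was available. Binding is expressed as a within-array Z-score. This score was averaged across arrays of the same protein sequence at different concentrations or buffers and across linkers, and negative values can be read as non-binding.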

[2] = molecular target: Fuc(a1-2)Gal(b1-3)GalNAc(b1-4)[Neu5Ac(a2-3)]Gal(b1-4)Glc
Procedure, shortened: as §1

Fuc(a1-2)Gal(b1-3)GlcNAc = molecular target: Fuc(a1-2)Gal(b1-3)GlcNAc
Procedure, shortened: as §1

[3] = molecular target: Fuc(a1-2)Gal(b1-3)[Fuc(a1-4)]GlcNAc(b1-3)[Fuc(a1-3)[Gal(b1-4)]GlcNAc(b1-6)]Gal(b1-4)Glc
Procedure, shortened: as §1

[4] = molecular target: Fuc(a1-2)Gal(b1-4)GlcNAc(b1-3)GalNAc
Procedure, shortened: as §1

[5] = molecular target: Fuc(a1-2)Gal(b1-4)[Fuc(a1-3)]GlcNAc(b1-3)GalNAc
Procedure, shortened: as §1

[6] = molecular target: Fuc(a1-2)[Gal(a1-3)]Gal(b1-3)GlcNAc(b1-2)Man(a1-3)[Fuc(a1-2)[Gal(a1-3)]Gal(b1-3)GlcNAc(b1-2)Man(a1-6)]Man(b1-4)GlcNAc(b1-4)[Fuc(a1-6)]GlcNAc
Procedure, shortened: as §1

[7] = molecular target: Fuc(a1-2)[Gal(a1-3)]Gal(b1-4)Glc
Procedure, shortened: as §1

[8] = molecular target: Fuc(a1-2)[GalNAc(a1-3)]Gal(b1-4)GlcNAc(b1-2)Man(a1-3)[Fuc(a1-2)[GalNAc(a1-3)]Gal(b1-4)GlcNAc(b1-2)Man(a1-6)]Man(b1-4)GlcNAc(b1-4)[Fuc(a1-6)]GlcNAc
Procedure, shortened: as §1

[9] = molecular target: Fuc(a1-3)[Gal(b1-4)]GlcNAc(b1-2)Man(a1-3)[Fuc(a1-3)[Gal(b1-4)]GlcNAc(b1-2)Man(a1-6)]Man(b1-4)GlcNAc(b1-4)[Fuc(a1-6)]GlcNAc
Procedure, shortened: as §1

Gal(a1-2)Gal = molecular target: Gal(a1-2)Gal
Procedure, shortened: as §1

[10] = molecular target: Gal(a1-3)Gal(b1-4)GlcNAc(b1-3)GalNAc
Procedure, shortened: as §1

[11] = molecular target: Gal(a1-3)Gal(b1-4)[Fuc(a1-3)]GlcNAc
Procedure, shortened: as §1

[12] = molecular target: Gal(a1-4)Gal(b1-4)GlcNAc(b1-2)Man(a1-3)[Gal(a1-4)Gal(b1-4)GlcNAc(b1-2)Man(a1-6)]Man(b1-4)GlcNAc(b1-4)GlcNAc
Procedure, shortened: as §1

[13] = molecular target: Gal(b1-3)GalNAc(b1-4)[Neu5Ac(a2-3)]Gal(b1-4)Glc
Procedure, shortened: as §1

[14] = molecular target: Gal(b1-3)GlcNAc(b1-2)Man(a1-3)[Gal(b1-3)GlcNAc(b1-2)Man(a1-6)]Man(b1-4)GlcNAc(b1-4)GlcNAc
Procedure, shortened: as §1

[15] = molecular target: Gal(b1-3)GlcNAc(b1-3)Gal(b1-3)GlcNAc
Procedure, shortened: as §1

[16] = molecular target: Gal(b1-3)GlcNAc(b1-3)Gal(b1-4)[Fuc(a1-3)]GlcNAc(b1-6)[Gal(b1-3)GlcNAc(b1-3)]Gal(b1-4)Glc
Procedure, shortened: as §1

Gal(b1-4)GlcNAc(b1-2)Man = molecular target: Gal(b1-4)GlcNAc(b1-2)Man
Procedure, shortened: as §1

[17] = molecular target: Gal(b1-4)GlcNAc(b1-2)[Gal(b1-4)GlcNAc(b1-4)]Man(a1-3)[Gal(b1-4)GlcNAc(b1-2)[Gal(b1-4)GlcNAc(b1-6)]Man(a1-6)]Man(b1-4)GlcNAc(b1-4)GlcNAc
Procedure, shortened: as §1

[18] = molecular target: Gal(b1-4)GlcNAc(b1-3)Gal(b1-3)GlcNAc
Procedure, shortened: as §1

[19] = molecular target: Gal(b1-4)GlcNAc(b1-3)Gal(b1-4)[Fuc(a1-3)GlcNAc(b1-6)]Gal(b1-4)Glc
Procedure, shortened: as §1

Gal6S(b1-4)Glc = molecular target: Gal6S(b1-4)Glc
Procedure, shortened: as §1

GalNAc(b1-6)GalNAc = molecular target: GalNAc(b1-6)GalNAc
Procedure, shortened: as §1

GlcA(b1-3)Gal = molecular target: GlcA(b1-3)Gal
Procedure, shortened: as §1

[20] = molecular target: GlcNAc(a1-4)Gal(b1-3)GlcNAc
Procedure, shortened: as §1

[21] = molecular target: GlcNAc(a1-4)Gal(b1-4)GlcNAc(b1-3)Gal(b1-4)Glc
Procedure, shortened: as §1

[22] = molecular target: GlcNAc(a1-4)Gal(b1-4)GlcNAc(b1-3)Gal(b1-4)GlcNAc
Procedure, shortened: as §1

[23] = molecular target: GlcNAc(a1-6)Gal(b1-4)GlcNAc
Procedure, shortened: as §1

[24] = molecular target: GlcNAc(b1-2)Man(a1-3)[GlcNAc(b1-2)Man(a1-6)]Man(b1-4)GlcNAc(b1-4)[Fuc(a1-6)]GlcNAc
Procedure, shortened: as §1

[25] = molecular target: GlcNAc(b1-4)GlcNAc(b1-4)GlcNAc
Procedure, shortened: as §1

Kdn(a2-3)Gal(b1-4)GlcNAc = molecular target: Kdn(a2-3)Gal(b1-4)GlcNAc
Procedure, shortened: as §1

[26] = molecular target: Man(a1-2)Man(a1-6)[Man(a1-3)]Man(a1-6)[Man(a1-2)Man(a1-2)Man(a1-3)]Man
Procedure, shortened: as §1

[27] = molecular target: Man(a1-3)[Man(a1-6)]Man(a1-6)[Man(a1-3)]Man(b1-4)GlcNAc(b1-4)GlcNAc
Procedure, shortened: as §1

Man(a1-6)Man = molecular target: Man(a1-6)Man
Procedure, shortened: as §1

Man(b1-4)GlcNAc = molecular target: Man(b1-4)GlcNAc
Procedure, shortened: as §1

[28] = molecular target: Neu5Ac(a2-3)Gal(b1-3)GalNAc(b1-4)[Neu5Ac(a2-3)]Gal(b1-4)Glc
Procedure, shortened: as §1

[29] = molecular target: Neu5Ac(a2-3)Gal(b1-4)GlcNAc(b1-2)Man(a1-3)[Neu5Ac(a2-6)Gal(b1-4)GlcNAc(b1-2)Man(a1-6)]Man(b1-4)GlcNAc(b1-4)GlcNAc
Procedure, shortened: as §1

[30] = molecular target: Neu5Ac(a2-3)Gal(b1-4)GlcNAc(b1-3)Gal(b1-3)GlcNAc
Procedure, shortened: as §1

[31] = molecular target: Neu5Ac(a2-3)Gal(b1-4)[Fuc(a1-3)]GlcNAc(b1-3)Gal(b1-4)[Fuc(a1-3)]GlcNAc(b1-3)Gal(b1-4)[Fuc(a1-3)]GlcNAc
Procedure, shortened: as §1

[32] = molecular target: Neu5Ac(a2-6)Gal(b1-4)GlcNAc(b1-3)Gal(b1-4)GlcNAc(b1-3)Gal(b1-4)GlcNAc
Procedure, shortened: as §1

B1: CD72 ectodomain (Homo sapiens), P21854 (protein)
chain: RYLQVSQQLQQTNRVLEVTNSSLRQQLRLKITQLGQSAEDLQGSRRELAQSQEALQVEQRAHQAAEGQLQACQADRQKTKETLQSEEQQRRALEQKLSNMENRLKPFFTCGSADTCCPSGWIMHQKSCFYISLTSKNWQESQKQCETLSSKLATFSEIYPQSHSYYFLNSLLPNGGSGNSYWTGLSSNKDWKLTDDTQRTRTYAQSSKCNKVHKTWSWWTLESESCRSSLPYICEMTAFRFPD
[1]
  glycan array binding signal (z-score): -0.867
[2]
  glycan array binding signal (z-score): 0.01
Fuc(a1-2)Gal(b1-3)GlcNAc
  glycan array binding signal (z-score): 1.12
[3]
  glycan array binding signal (z-score): -0.186
[4]
  glycan array binding signal (z-score): 1.08
[5]
  glycan array binding signal (z-score): 5.72
[6]
  glycan array binding signal (z-score): 2.7
[7]
  glycan array binding signal (z-score): 0.3
[8]
  glycan array binding signal (z-score): 0.886
[9]
  glycan array binding signal (z-score): 0.575
Gal(a1-2)Gal
  glycan array binding signal (z-score): 0.56
[10]
  glycan array binding signal (z-score): -1.69
[11]
  glycan array binding signal (z-score): 1.45
[12]
  glycan array binding signal (z-score): 0.8
[13]
  glycan array binding signal (z-score): 1.16
[14]
  glycan array binding signal (z-score): 1.6
[15]
  glycan array binding signal (z-score): -0.958
[16]
  glycan array binding signal (z-score): 2.26
Gal(b1-4)GlcNAc(b1-2)Man
  glycan array binding signal (z-score): 0.51
[17]
  glycan array binding signal (z-score): -0.561
[18]
  glycan array binding signal (z-score): -0.795
[19]
  glycan array binding signal (z-score): -0.359
Gal6S(b1-4)Glc
  glycan array binding signal (z-score): -0.925
GalNAc(b1-6)GalNAc
  glycan array binding signal (z-score): -0.435
GlcA(b1-3)Gal
  glycan array binding signal (z-score): 2.21
[20]
  glycan array binding signal (z-score): -1.11
[21]
  glycan array binding signal (z-score): 0.006
[22]
  glycan array binding signal (z-score): 4.25
[23]
  glycan array binding signal (z-score): 4.24
[24]
  glycan array binding signal (z-score): 2.59
[25]
  glycan array binding signal (z-score): 0.82
Kdn(a2-3)Gal(b1-4)GlcNAc
  glycan array binding signal (z-score): 0.726
[26]
  glycan array binding signal (z-score): -0.32
[27]
  glycan array binding signal (z-score): 0.977
Man(a1-6)Man
  glycan array binding signal (z-score): -0.096
Man(b1-4)GlcNAc
  glycan array binding signal (z-score): 2.32
[28]
  glycan array binding signal (z-score): -0.087
[29]
  glycan array binding signal (z-score): 0.127
[30]
  glycan array binding signal (z-score): 1.03
[31]
  glycan array binding signal (z-score): 1.73
[32]
  glycan array binding signal (z-score): 0.371
